We go through 8 compounds from PubChem BioAssay (NCI).

Test systems include SK-MEL-2 melanoma; EKVX NSCLC; SN12C renal; UO-31 renal; TK-10 renal; ACHN renal; CAKI-1 renal; A498 renal; CCRF-CEM leukemia; MOLT-4 leukemia; SR leukemia; RPMI-8226 leukemia; OVCAR-8 ovarian; OVCAR-5 ovarian; OVCAR-4 ovarian; SK-OV-3 ovarian; IGROV1 ovarian; OVCAR-3 ovarian; HS 578T breast; NCI/ADR-RES ovarian.
Holding throughout (assay): NCI-60 one-dose screen, 48 h (100 = growth as untreated, 0 = no growth, -100 = all killed)
What all share (conditions): 10 µM unless noted

SMILES strings stand for the structures. The panel holds about 83,000 compounds, 20% with a hit somewhere; the sample as a whole holds those more often.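 Method: cells in 96-well plates; compound added at one concentration; 48 h incubation; percent growth measured; values under 10 scored active.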 Values without a mark were called inactive. Calls of active or inactive are those of the source.

Turning to `CCCCCN(CCCCC)C(=O)C(CCC(=O)O)NC(=O)c1ccc(Cl)c(Cl)c1` (stereo not given), the growth with SK-MEL-2 melanoma is 105%; in the test on EKVX NSCLC it was 109%; with SN12C renal, 100%; in the test on UO-31 renal it was 80.4%; with TK-10 renal it was 124%; in the test with ACHN renal, 100%. Also, the growth with CAKI-1 renal was 91.3%; in the test with A498 renal, 83.8%; in the test with CCRF-CEM leukemia, 114%; in the test on MOLT-4 leukemia, 102%; with SR leukemia it was 94.4%; with RPMI-8226 leukemia, 118%. In addition, the growth with OVCAR-8 ovarian was 106%; with OVCAR-5 ovarian, 102%; with OVCAR-4 ovarian, 115%; in the test with SK-OV-3 ovarian, 114%; in the test with IGROV1 ovarian, 107%; with OVCAR-3 ovarian, 113%. Besides, the growth is 102% in the test on HS 578T breast and 106% in the test on NCI/ADR-RES ovarian.

As for `CN1CCCN(CCNc2nccc(-c3c(-c4cccc(O)c4)nc4sccn34)n2)S1(=O)=O`, the growth is 22.1% with SK-MEL-2 melanoma; 84.9% in the test on EKVX NSCLC; 38.1% in the test with SN12C renal; 25.2% with UO-31 renal; 92.4% in the test on TK-10 renal; 22.9% in the test with ACHN renal. Moreover, the growth with CAKI-1 renal is -25% (active); in the test on A498 renal, 58.8%; with CCRF-CEM leukemia it was 31.3%; in the test on MOLT-4 leukemia, 37.8%; in the test on SR leukemia, 13.9%; with RPMI-8226 leukemia, 81.7%. Moreover, the growth in the test with OVCAR-8 ovarian was 60.1%; in the test with OVCAR-5 ovarian, 80.6%; in the test on OVCAR-4 ovarian, 51.5%; in the test with SK-OV-3 ovarian, 15.5%; with IGROV1 ovarian, 13.7%; in the test on OVCAR-3 ovarian, 60.6%. The values for the growth in the test on HS 578T breast and in the test on NCI/ADR-RES ovarian were 54.3% and 102%, respectively.

As to `CC(C)CCSc1nc(-c2ccc(F)cc2)c(C#N)c(N2CCCCC2)n1`, the growth with SK-MEL-2 melanoma was 85.7%; in the test on EKVX NSCLC, 97.2%; in the test with SN12C renal, 107%; with UO-31 renal, 80.4%; with TK-10 renal it was 97.4%; in the test with ACHN renal, 91.8%. Besides, the growth in the test with CAKI-1 renal was 75.6%; in the test with A498 renal, 88%; with CCRF-CEM leukemia it was 89.9%; in the test with MOLT-4 leukemia, 70%; in the test on SR leukemia, 87.6%; in the test with RPMI-8226 leukemia, 91.2%. In addition, the growth in the test with OVCAR-8 ovarian was 89.3%; in the test on OVCAR-5 ovarian, 102%; with OVCAR-4 ovarian, 93.6%; in the test on SK-OV-3 ovarian, 105%; in the test on IGROV1 ovarian, 106%; in the test with OVCAR-3 ovarian, 105%. Further, the growth in the test with HS 578T breast was 99.1%; in the test with NCI/ADR-RES ovarian, 99.2%.

On to `O=C(/C=C/c1ccc(F)cc1)N1CCN(C(=O)/C=C/c2ccc(C(F)(F)F)cc2)CC1`, for which the growth is 118% in the test on SK-MEL-2 melanoma; 93.1% in the test on EKVX NSCLC; 106% in the test on SN12C renal; 89.7% in the test with UO-31 renal; 105% with TK-10 renal; 115% in the test on ACHN renal. For the same compound, the growth was 97.3% with CAKI-1 renal; 130% in the test on A498 renal; 103% in the test on CCRF-CEM leukemia; 115% in the test on MOLT-4 leukemia; 114% in the test on SR leukemia; 124% with RPMI-8226 leukemia. In addition, the growth in the test with OVCAR-8 ovarian was 105%; with OVCAR-5 ovarian, 109%; with OVCAR-4 ovarian, 116%; in the test with SK-OV-3 ovarian, 118%; with IGROV1 ovarian, 122%; in the test on OVCAR-3 ovarian, 113%. The growth was 123% with HS 578T breast and 113% with NCI/ADR-RES ovarian.

For `CC1=C(/C=C/C(C)=C/C=C(C(=O)O)\C(C)=C\C(=O)O)C(C)(C)CCC1`, the growth in the test on SK-MEL-2 melanoma was 94.7%; in the test with EKVX NSCLC, 124%; in the test with SN12C renal it was 92%; with UO-31 renal, 92.7%; in the test with TK-10 renal, 98%; with ACHN renal, 99.9%. In addition, the growth in the test on CAKI-1 renal is 117%; in the test with A498 renal, 91.2%; in the test with CCRF-CEM leukemia, 93.3%; with MOLT-4 leukemia it was 86.3%; in the test on SR leukemia, 95.7%; in the test on RPMI-8226 leukemia it was 92%. Also, the growth with OVCAR-8 ovarian was 99.4%; in the test with OVCAR-5 ovarian, 97%; with OVCAR-4 ovarian, 115%; in the test with SK-OV-3 ovarian, 103%; with IGROV1 ovarian, 99.2%; in the test with OVCAR-3 ovarian it was 110%. Besides, the growth is 105% with HS 578T breast and 102% in the test on NCI/ADR-RES ovarian.

For `Clc1ccc(Cl)c(N=Cc2ccc3c(c2)OCO3)c1`, the growth in the test with SK-MEL-2 melanoma is 109%; in the test on EKVX NSCLC it was 98.8%; with SN12C renal, 105%; in the test with UO-31 renal it was 86.6%; with TK-10 renal it was 107%; in the test with ACHN renal, 114%. The growth with CAKI-1 renal is 94.6%; with A498 renal it was 91.6%; in the test with CCRF-CEM leukemia, 106%; in the test with MOLT-4 leukemia, 106%; in the test with SR leukemia, 114%; in the test with RPMI-8226 leukemia it was 99.9%. The growth in the test with OVCAR-8 ovarian was 97.8%; in the test with OVCAR-5 ovarian, 103%; in the test with OVCAR-4 ovarian it was 108%; with SK-OV-3 ovarian, 105%; with IGROV1 ovarian it was 114%; in the test on OVCAR-3 ovarian, 115%. Besides, the growth with HS 578T breast is 109%; in the test on NCI/ADR-RES ovarian, 106%.

In the case of `Oc1c(C(Nc2ccccc2Br)c2ccccc2)ccc2cccnc12` (stereo not given), the growth in the test with SK-MEL-2 melanoma is 12.1%; in the test with EKVX NSCLC, 23.4%; in the test with SN12C renal, 24.7%; in the test on UO-31 renal, 16.8%; in the test with TK-10 renal it was 30.3%; in the test on ACHN renal, 13.5%. Also, the growth in the test with CAKI-1 renal was 13.2%; in the test with A498 renal, 47.7%; with CCRF-CEM leukemia it was 17.3%; with MOLT-4 leukemia, 4.89% (active); in the test with SR leukemia, 1.95% (active); in the test on RPMI-8226 leukemia it was 45.8%. The growth in the test on OVCAR-8 ovarian is 23.5%; in the test with OVCAR-5 ovarian, 44.5%; with OVCAR-4 ovarian, 31.4%; in the test with SK-OV-3 ovarian, 35.2%; in the test with IGROV1 ovarian it was 20.1%; with OVCAR-3 ovarian, 32.8%. The growth is 59.2% with HS 578T breast and 2.07% (active) in the test with NCI/ADR-RES ovarian.

Take `COc1cnc2c(c1)C(=O)c1c-2n(CCCN2CCN(C)CC2)c(=O)c2cc(Cl)ccc12`: the growth in the test with SK-MEL-2 melanoma is 32.3%; in the test on EKVX NSCLC, 51.5%; with SN12C renal it was 43%; in the test with UO-31 renal it was 40.1%; in the test on TK-10 renal, 48.5%; in the test with ACHN renal, 18.4%. Besides, the growth was 45.3% with CAKI-1 renal; -4.26% (active) with A498 renal; -14.6% (active) with CCRF-CEM leukemia; -36.6% (active) with MOLT-4 leukemia; -9.29% (active) with SR leukemia; 43.5% in the test on RPMI-8226 leukemia. Further, the growth in the test with OVCAR-8 ovarian is 31%; with OVCAR-5 ovarian, 77.9%; in the test on OVCAR-4 ovarian, 43.9%; in the test with SK-OV-3 ovarian it was 52.3%; in the test with IGROV1 ovarian, 58.9%; in the test on OVCAR-3 ovarian, 68.3%. The growth in the test with HS 578T breast was 54.8%; in the test on NCI/ADR-RES ovarian it was 44.8%.
